Results filed as inconclusive are left out. Active and inactive are the calls of the source. Calls follow the shape of the full dose curve; tested in HEK293 reporter line.
Test: qHTS for Inhibitors of the Functional Ribonucleoprotein Complex (vRNP) of Lassa (LASV) Arenavirus: LASV Primary Screen - GLuc reporter signal (AID 1347082); also: nearly all actives have a fitted effect of over 60% in size
Conditions: LASV minigenome vRNP, Gaussia luciferase reporter; series mostly up to 57.5 µM; activity change, negative = inhibition: at the top concentration
% is scaled to controls: 0 for no effect and ±100 for the full control effect.

SMILES	activity change, negative = inhibition	Potency
CCN1CCCC1CN (stereo not drawn)	10% (inactive)	–
Nc1cc(=O)[nH]c(N)n1	–	inactive
NC(N)=NC(=O)Cc1c(Cl)cccc1Cl	–	inactive
Cc1cccc(C)c1NC(=O)c1cc(S(N)(=O)=O)c(Cl)cc1O	2.87% (inactive)	–
NS(=O)(=O)c1ccc(NC(=O)CCC(=O)O)cc1	-3.4% (inactive)	–
NCCNCCNCCNCCN	-3.37% [at 11.5 µM] (inactive)	–
COc1ccc2cc([C@H](C)C(=O)O)ccc2c1	–	inactive
COc1ccccc1OCC(O)CO (stereo not drawn)	-2.1% (inactive)	–
CC1(C)S[C@@H]2[C@H](NC(=O)C(c3ccccc3)S(=O)(=O)O)C(=O)N2[C@H]1C(=O)O (stereo partly drawn)	0.217% (inactive)	–
CCN(CC)CCOC(=O)c1ccc(N)cc1	–	inactive
CN=C(NC#N)NCCSCc1nc[nH]c1C	–	inactive
O=c1c(-c2ccc(O)cc2)coc2cc(O)cc(O)c12	–	inactive
CCN1CCC[C@H]1CNC(=O)c1c(OC)ccc(Br)c1OC	4.88% (inactive)	–
CC(=O)OCC(=O)[C@@]1(O)CC[C@H]2[C@@H]3CCC4=CC(=O)CC[C@]4(C)[C@H]3C(=O)C[C@@]21C	–	inactive
COc1cc(C(=O)NC2CCCNC2)cc(OC)c1OC (stereo not drawn)	13.5% (inactive)	–
NC(=O)n1c(O)c(C(=O)c2cccs2)c2cc(Cl)ccc21	-19.7% (inactive)	–
CC(C)CCOC(=O)c1ccc(N(C)C)cc1	8.79% (inactive)	–
CN=C(N)NC(=O)Nc1c(C)cccc1C	-3.97% (inactive)	–
CCCCCCCCCCCC(=O)[O][Sn]([CH2]CCC)([CH2]CCC)[O]C(=O)CCCCCCCCCCC	4.35% (inactive)	–

SMILES	activity change, negative = inhibition	Potency
CCN(CC)CCNC(=O)COc1ccc(OC)cc1	-1.77% (inactive)	–
Cc1cccc(C)c1NC(=O)CN1CCCCCC1	1.79% (inactive)	–
c1ccc(-c2nc[nH]c2-c2ccccc2)cc1	-3.02% (inactive)	–
COc1nccnc1NS(=O)(=O)c1ccc(N)cc1	4.34% (inactive)	–
C#C[C@]1(O)CC[C@H]2[C@@H]3CCc4cc(OC5CCCC5)ccc4[C@H]3CC[C@@]21C	-1.52% (inactive)	–
CN=C(NC#N)NCCSCc1csc(N=C(N)N)n1	-1.75% (inactive)	–
CC(=O)Nc1ccccc1	10.9% (inactive)	–
CCCC(=O)O[C@]1(C(=O)COC(=O)CC)CC[C@H]2[C@@H]3CCC4=CC(=O)CC[C@]4(C)[C@H]3[C@@H](O)C[C@@]21C	-32.6% [at 24.7 µM] (inactive)	–
CC(C(=O)O)c1ccc2c(c1)[nH]c1ccc(Cl)cc12 (stereo not drawn)	12% (inactive)	–
Cc1c(N(C)CS(=O)(=O)O)c(=O)n(-c2ccccc2)n1C	-10% (inactive)	–
CCCCCCCCCCCCCCCCN	-2.14% (inactive)	–
CCN1CCC[C@H]1CNC(=O)c1cc(S(N)(=O)=O)ccc1OC	–	inactive
CCN(CC)S(=O)(=O)c1ccc(C(=O)O)cc1	12.6% (inactive)	–
CCCCC(=O)OCC(=O)[C@H]1[C@H](C)C[C@H]2[C@@H]3C[C@H](F)C4=CC(=O)C=C[C@]4(C)[C@@]3(F)[C@@H](O)C[C@@]21C	12.6% (inactive)	–
CC1c2ccccc2CN1NC(=O)c1ccc(Cl)c(S(N)(=O)=O)c1 (stereo not drawn)	0.998% (inactive)	–
O=C(c1ccco1)N1CCNCC1	6.74% (inactive)	–
C[N+](C)(C)CC(O)CC(=O)[O-] (stereo not drawn)	6.43% (inactive)	–
C[C@H]1C[C@H](O)c2ccsc2S1(=O)=O	-4.97% (inactive)	–
CC(=O)OCC1=C(C(=O)O)N2C(=O)[C@@H](NC(=O)Cc3cccs3)[C@H]2SC1	–	inactive

Reference: PubChem BioAssay (NCATS)
